The target of experiment [1] is Estrogen receptor (Homo sapiens) (UniProt P03372). Put plainly: qHTS assay for small molecule antagonists of estrogen receptor alpha signaling (AID 588513; active = well fitted curve in the direction sought with a large enough effect in the signal ratio, with a control signal flat, not every such curve was filed as active; the % refers to the signal ratio; note: % is set by controls: 0 for no effect and ±100 for the full control effect). An outline of the steps: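 Fluorescence from CCF4 substrate after 2 h at room temperature gave reporter activity; cells had been exposed to compound and 0.5nM 17-beta-estradiol for 18 h at 37 C. Hill-equation fitting yielded IC50 and maximal response.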
On the technique in general: Quantitative high-throughput screening tests each substance at several concentrations.

Experiment [2] has the same target. Put plainly: qHTS assay for small molecule agonists of estrogen receptor alpha signaling (AID 588514; calls by dose curve;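 note: 0% = vehicle only and 100% = reference agonist; nearly all actives have a fitted effect of over 70% in size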). In outline: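 Fluorescence from CCF4 cleavage reports ER-alpha-driven beta-lactamase expression in HEK 293 cells treated 18 hrs at 37 C. Data normalized to 17-beta-estradiol (20 nM) and DMSO, fitted to Hill equation.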
Experiment [3] is described as follows: qHTS assay for small molecule antagonists of peroxisome proliferator-activated receptor delta signaling (AID 588535; active = well fitted inhibition curve with a large enough effect in the signal ratio, with a control signal flat, not every such curve was filed as active; the % refers to the signal ratio;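 for max response: cells co-treated with a PPAR-delta agonist as stimulator during compound exposure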). The settings on record: HEK293T PPARd-UAS-bla, beta-lactamase FRET ratio, 18 h; 460 nm channel. An outline of the steps:
(§1)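 Compounds tested in titration on PPAR-delta-UAS-bla HEK293T cells grown in charcoal/dextran-stripped serum (2%); beta-lactamase activity read via CCF4 emission at 460 and 530 nm.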

Experiment [4] has as its target Peroxisome proliferator-activated receptor delta (Homo sapiens) (UniProt Q03181). The experiment is described as above. An outline of the steps:
as §1

Experiment [5] concerns the target Peroxisome proliferator-activated receptor gamma (Homo sapiens) (UniProt P37231). The experiment can be described thus: qHTS assay for small molecule agonists of peroxisome proliferator-activated receptor gamma signaling (AID 588536; active = well fitted curve in the direction sought with a large enough effect in the signal ratio, with a control signal flat, not every such curve was filed as active; the % refers to the signal ratio;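 note: 0% = DMSO basal wells and 100% = rosiglitazone at 2 µM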). In outline:
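Cells were plated and held 6–6.5 h at 37 C, then compounds were added as a titration series. After a further 16 h, CCF4 dye was loaded for 2 h at room temperature and emission at 460/530 nm recorded.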

Experiment [6] in a line: qHTS assay for small molecule agonists of retinoid X receptor alpha signaling (AID 588544). The settings on record: HEK293T RXRa-UAS-bla, beta-lactamase reporter, 18 h; 530 nm emission.
Experiment [7] deals with Thyroid hormone receptor beta (Homo sapiens) (UniProt P10828). Put plainly: qHTS assay for small molecule agonists of thyroid hormone receptor beta signaling (AID 588545; calls by dose curve;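 note: 0% = DMSO only and 100% = 10 nM T3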). In outline: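 Efficacy and EC50 values derive from Hill fits of qHTS titration data, normalized to 10 nM T3 and DMSO-only wells. HEK 293 reporter cells were stimulated for 18 hrs at 37 C, with beta-lactamase activity measured by CCF4 fluorescence.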

Experiment [8] can be described thus: qHTS assay for small molecule antagonists of retinoid X receptor alpha signaling (AID 588546; active = well fitted inhibition curve with a large enough effect in the signal ratio, with a control signal flat, not every such curve was filed as active; the % refers to the signal ratio;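 note: cells stimulated with 9-cis-retinoic acid as agonist; % is set by controls: 0 for no effect and ±100 for the full control effect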). The settings on record: HEK293T RXRa-UAS-bla, beta-lactamase ratio, antagonist mode; measured here: W530 green channel, cytotoxicity proxy. An outline of the steps:
(§2)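 Beta-lactamase reporter inhibition, read as CCF4 fluorescence ratio (ex 405, em 460/530 nm) after 2 h at RT. HEK293T UAS-bla cells, 2500/well, were stimulated with 9-cis-RA at 500 or 100 nM final alongside test compound for 18 h at 37 C.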

The target in experiment [9] is Retinoic acid receptor RXR-alpha (Homo sapiens) (UniProt P19793). The experiment is described as above. As to conditions: HEK293T RXRa-UAS-bla, beta-lactamase ratio, antagonist mode. In outline:
as §2

For experiment [10], the target named is Thyroid hormone receptor beta (Homo sapiens) (UniProt P10828). Put plainly: qHTS assay for small molecule antagonists of thyroid hormone receptor beta signaling (AID 588547; active = well fitted inhibition curve with a large enough effect in the signal ratio, with a control signal flat, not every such curve was filed as active; the % refers to the signal ratio;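 note: cells stimulated with 0.4 nM T3 agonist during compound exposure; series mostly up to about 77 µM; % is set by controls: 0 for no effect and ±100 for the full control effect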). The settings on record: TR-UAS-bla HEK293, beta-lactamase ratio, antagonist mode, 18 h. An outline of the steps:
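TR-UAS-bla GripTite HEK293 cells in 2% charcoal/dextran FBS medium were preincubated 4 h at 37 C, given compound (0.59 nM to 92 uM) plus 0.4 nM T3 (final) for 18 h, then CCF4 for 2 h at RT; Hill fit gave IC50.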

A short description of experiment [11]: qHTS assay for small molecule activators of the p53 signaling pathway (AID 651743; active = well fitted activation curve with a large enough effect in the signal ratio, not every such curve was filed as active; the % refers to the signal ratio; note: series mostly up to about 92 µM; % of control where 0% means no effect). The settings on record: HCT-116 p53RE-bla, beta-lactamase FRET ratio, 16 h; activation: stronger effect = higher value. An outline of the steps:
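Here HCT-116 cells with an integrated p53-responsive beta-lactamase gene were incubated with compounds (16 hours, 37 C) after a 5-hour plating period; beta-lactamase activity was detected as fluorescence intensity via B/G FRET substrate.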

Experiment [12] in a line: qHTS assay for environmental chemicals that activate the Aryl hydrocarbon Receptor (AhR) signaling pathway (AID 651777). Note: % of control where 0% means no effect; nearly all actives have a fitted effect of over 15% in size. The settings on record: 1A2-DRE human hepatoma cells, luciferase, 24 h; activation: stronger effect = higher value. In outline:
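Stable CYP1A2 promoter/DRE-luciferase human hepatoma line treated 24 hr; One-Glo luminescence, 30 min RT.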

Experiment [13] addresses Peroxisome proliferator-activated receptor alpha (Homo sapiens) (UniProt Q07869). The experiment can be described thus: qHTS assay for small molecule agonists of the peroxisome proliferator-activated receptor alpha (PPARalpha) signaling pathway (AID 651778). Note: % of control where 0% means no effect. As to conditions: PathHunter PPARalpha complementation, chemiluminescence, 6 h; max response: stronger effect = higher value. An outline of the steps:
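Cells plated at 2,000/well and held overnight at 37 C, 5% CO2, then compound added by pin tool for 6 hr; after PathHunter detection reagent and 60 min at room temperature, chemiluminescence from enzyme complementation was read.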

Experiment [14] in a line: qHTS assay for small molecule agonists of the antioxidant response element (ARE) signaling pathway measured by Nrf2-dependant transcriptional activity (AID 720636; active = well fitted curve in the direction sought with a large enough effect in the repeat runs; an effect the other way counts as inactive or inconclusive;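 note: HepG2 cells with an ARE-driven luciferase reporter; % of control where 0% means no effect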). In outline: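 Reporter gene assay, HepG2 ARE-luc: 16 hr compound, 37 C, 5% CO2; read-out luciferase luminescence.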
The nature of experiment [15]: qHTS assay for small molecule agonists of the antioxidant response element (ARE) signaling pathway measured by Nrf2-dependant transcriptional activity - cell viability counter screen (AID 720653; active = well fitted curve in the direction sought with a large enough effect in the repeat runs; an effect the other way counts as inactive or inconclusive; note: % is set by controls: 0 for no effect and ±100 for the full control effect). As to conditions: ARE-bla HepG2 viability, CellTiter-Glo ATP luminescence, 16 h; max response: stronger effect = lower value. In outline:
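ARE-bla HepG2 cells (2,000/well) rested 5 hrs at 37C/5% CO2, then exposed to compounds in DMSO for 16 hrs. Viability was read in the same wells as intracellular ATP by luminescence, 30 min at room temperature after reagent addition.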

A short description of experiment [16]: qHTS assay for cell viability of HEK293 cells (AID 743288). Note: % is set by controls: 0 for no effect and ±100 for the full control effect; nearly all actives have a fitted effect of over 50% in size. The settings on record: ATP luminescence (CellTiter-Glo), 18 h; max response: stronger effect = lower value. In outline: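 Viable-cell counts were inferred from luciferase-based ATP content in HEK293 cells seeded at 2,000/well, pre-incubated ≥5 h, then dosed with DMSO-solubilised compounds for 18 h at 37 C.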

A short description of experiment [17]: qHTS assay for cell viability of the p53RE-bla HCT-116 cell line (AID 743292). Note: % is set by controls: 0 for no effect and ±100 for the full control effect; nearly all actives have a fitted effect of over 55% in size. In outline: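 Readout: CellTiter-Glo luminescence after 30 min RT. Treatment: compounds in DMSO, 16 h, 37 C. Cells: CellSensor p53RE-bla HCT-116, 4,000/well, preincubated 5 h.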
For experiment [18], the target named is Nuclear receptor subfamily 1 group I member 2 (Rattus norvegicus) (UniProt Q9R1A7). Put plainly: qHTS assay for small molecule activators of the rat pregnane X receptor (rPXR) signaling pathway (AID 651751; call rule not given here; note: 0% is about no effect). The settings on record: rPXR reporter cells, luciferase (One-Glo), 24 h.
The target in experiment [19] is Glucocorticoid receptor (Homo sapiens) (UniProt P04150). The experiment can be described thus: qHTS assay for small molecule agonists of glucocorticoid receptor signaling (AID 588532; active = well fitted curve in the direction sought with a large enough effect in the signal ratio, with a control signal flat; the % refers to the signal ratio;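 note: 100% = dexamethasone at 0.1 µM and 0% = DMSO only wells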). The settings on record: HeLa MMTV-bla, beta-lactamase ratio, agonist, 18 h; stronger effect = higher value; percent of dexamethasone control, DMSO zero. In outline:
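MMTV-bla HeLa, beta-lactamase reporter; medium with 1% charcoal/dextran-stripped FBS; cpds up to 92 uM, 18 h, 37 C; CCF4 readout 460/530 nm; Hill fit → EC50, efficacy vs 0.1 uM dexamethasone = 100%.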

A short description of experiment [20]: qHTS assay for small molecule activators of the human pregnane X receptor (PXR) signaling pathway (AID 720659; call rule not given here; note: 0% is about no effect).

Records with an inconclusive call do not appear. Active and inactive are the calls of the source. Unless noted, calls come from the whole dose curve; as a rule, active = well fitted curve in the direction sought with a large enough effect; inconclusive = small, poorly fitted or top-dose-only effect, or another doubt; inactive = no such curve, though single readings can be large; an effect the other way counts as inactive or inconclusive.

Thyroid hormone receptor beta (Homo sapiens), sequence (P10828 whole entry, looked up): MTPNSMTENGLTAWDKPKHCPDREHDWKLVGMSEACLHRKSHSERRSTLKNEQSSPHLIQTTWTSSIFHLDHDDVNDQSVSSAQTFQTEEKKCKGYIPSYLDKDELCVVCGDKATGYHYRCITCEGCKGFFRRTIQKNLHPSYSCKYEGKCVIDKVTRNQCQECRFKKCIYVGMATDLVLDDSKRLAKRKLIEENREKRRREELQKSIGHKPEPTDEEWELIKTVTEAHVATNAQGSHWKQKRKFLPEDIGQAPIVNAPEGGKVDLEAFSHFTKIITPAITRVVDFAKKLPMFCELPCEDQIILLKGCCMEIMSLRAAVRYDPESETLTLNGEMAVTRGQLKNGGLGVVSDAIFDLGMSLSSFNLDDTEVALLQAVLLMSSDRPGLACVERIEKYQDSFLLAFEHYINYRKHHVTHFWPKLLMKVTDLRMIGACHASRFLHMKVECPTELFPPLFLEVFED
Nuclear receptor subfamily 1 group I member 2 (Rattus norvegicus), sequence (Q9R1A7 whole entry, looked up): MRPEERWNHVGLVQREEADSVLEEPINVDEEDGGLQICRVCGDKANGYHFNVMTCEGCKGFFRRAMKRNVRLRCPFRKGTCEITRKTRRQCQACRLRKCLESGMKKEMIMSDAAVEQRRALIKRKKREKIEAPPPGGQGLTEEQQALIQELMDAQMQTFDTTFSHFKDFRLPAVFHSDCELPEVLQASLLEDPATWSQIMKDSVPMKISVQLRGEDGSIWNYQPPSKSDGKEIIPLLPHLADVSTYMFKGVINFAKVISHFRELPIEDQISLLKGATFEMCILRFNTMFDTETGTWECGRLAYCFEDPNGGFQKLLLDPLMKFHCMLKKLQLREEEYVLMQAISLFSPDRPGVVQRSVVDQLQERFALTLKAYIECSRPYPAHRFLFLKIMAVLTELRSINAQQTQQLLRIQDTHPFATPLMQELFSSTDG
Peroxisome proliferator-activated receptor alpha (Homo sapiens), sequence (Q07869 whole entry, looked up): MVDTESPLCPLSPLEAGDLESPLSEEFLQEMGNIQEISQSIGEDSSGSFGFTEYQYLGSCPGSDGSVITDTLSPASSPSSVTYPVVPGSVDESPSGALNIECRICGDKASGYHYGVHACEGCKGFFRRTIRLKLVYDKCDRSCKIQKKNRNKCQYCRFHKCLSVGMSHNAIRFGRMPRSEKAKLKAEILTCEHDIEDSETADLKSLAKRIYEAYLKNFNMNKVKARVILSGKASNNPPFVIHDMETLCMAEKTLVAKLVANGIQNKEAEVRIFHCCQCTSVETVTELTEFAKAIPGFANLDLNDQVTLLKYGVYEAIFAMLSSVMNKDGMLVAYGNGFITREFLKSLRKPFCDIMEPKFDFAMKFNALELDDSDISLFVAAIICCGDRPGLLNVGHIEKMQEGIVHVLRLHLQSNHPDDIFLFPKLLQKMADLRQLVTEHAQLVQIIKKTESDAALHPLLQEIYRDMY
Retinoic acid receptor RXR-alpha (Homo sapiens), sequence (P19793 whole entry, looked up): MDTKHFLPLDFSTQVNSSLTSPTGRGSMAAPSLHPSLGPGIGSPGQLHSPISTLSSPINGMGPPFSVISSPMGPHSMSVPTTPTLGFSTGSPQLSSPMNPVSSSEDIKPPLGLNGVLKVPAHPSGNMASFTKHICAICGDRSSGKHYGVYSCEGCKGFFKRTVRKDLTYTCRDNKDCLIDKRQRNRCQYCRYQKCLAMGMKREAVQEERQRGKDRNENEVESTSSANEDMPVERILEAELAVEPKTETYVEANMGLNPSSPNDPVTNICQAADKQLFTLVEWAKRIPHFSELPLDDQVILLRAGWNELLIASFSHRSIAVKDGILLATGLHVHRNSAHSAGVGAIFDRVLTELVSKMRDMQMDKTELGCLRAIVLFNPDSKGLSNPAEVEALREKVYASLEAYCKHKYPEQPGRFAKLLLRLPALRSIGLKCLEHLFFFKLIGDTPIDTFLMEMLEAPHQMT
Peroxisome proliferator-activated receptor delta (Homo sapiens), sequence (Q03181 whole entry, looked up): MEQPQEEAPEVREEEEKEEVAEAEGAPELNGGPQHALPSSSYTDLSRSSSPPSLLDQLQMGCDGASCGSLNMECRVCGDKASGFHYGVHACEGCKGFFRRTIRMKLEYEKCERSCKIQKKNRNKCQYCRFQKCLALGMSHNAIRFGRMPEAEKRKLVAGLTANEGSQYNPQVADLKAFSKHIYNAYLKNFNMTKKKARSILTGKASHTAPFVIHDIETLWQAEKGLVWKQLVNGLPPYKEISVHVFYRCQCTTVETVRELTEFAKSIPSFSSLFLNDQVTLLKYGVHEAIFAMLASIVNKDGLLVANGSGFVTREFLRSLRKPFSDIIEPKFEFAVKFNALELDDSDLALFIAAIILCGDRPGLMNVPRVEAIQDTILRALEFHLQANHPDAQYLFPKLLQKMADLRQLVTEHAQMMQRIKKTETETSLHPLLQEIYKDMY
Peroxisome proliferator-activated receptor gamma (Homo sapiens), sequence (P37231 whole entry, looked up): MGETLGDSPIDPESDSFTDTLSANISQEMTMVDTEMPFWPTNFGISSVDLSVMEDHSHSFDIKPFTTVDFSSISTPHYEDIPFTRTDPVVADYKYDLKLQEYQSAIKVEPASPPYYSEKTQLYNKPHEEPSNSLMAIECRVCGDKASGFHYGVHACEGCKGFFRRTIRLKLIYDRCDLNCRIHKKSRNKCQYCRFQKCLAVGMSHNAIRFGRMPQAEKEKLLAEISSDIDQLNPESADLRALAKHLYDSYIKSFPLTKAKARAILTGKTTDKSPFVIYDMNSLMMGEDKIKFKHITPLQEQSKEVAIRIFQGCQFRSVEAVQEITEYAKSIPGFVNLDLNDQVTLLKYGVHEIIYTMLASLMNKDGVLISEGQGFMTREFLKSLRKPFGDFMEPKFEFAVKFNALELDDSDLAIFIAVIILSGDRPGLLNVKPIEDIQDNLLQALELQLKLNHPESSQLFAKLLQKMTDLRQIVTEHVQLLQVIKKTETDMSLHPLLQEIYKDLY
Estrogen receptor (Homo sapiens), sequence (P03372 whole entry, looked up): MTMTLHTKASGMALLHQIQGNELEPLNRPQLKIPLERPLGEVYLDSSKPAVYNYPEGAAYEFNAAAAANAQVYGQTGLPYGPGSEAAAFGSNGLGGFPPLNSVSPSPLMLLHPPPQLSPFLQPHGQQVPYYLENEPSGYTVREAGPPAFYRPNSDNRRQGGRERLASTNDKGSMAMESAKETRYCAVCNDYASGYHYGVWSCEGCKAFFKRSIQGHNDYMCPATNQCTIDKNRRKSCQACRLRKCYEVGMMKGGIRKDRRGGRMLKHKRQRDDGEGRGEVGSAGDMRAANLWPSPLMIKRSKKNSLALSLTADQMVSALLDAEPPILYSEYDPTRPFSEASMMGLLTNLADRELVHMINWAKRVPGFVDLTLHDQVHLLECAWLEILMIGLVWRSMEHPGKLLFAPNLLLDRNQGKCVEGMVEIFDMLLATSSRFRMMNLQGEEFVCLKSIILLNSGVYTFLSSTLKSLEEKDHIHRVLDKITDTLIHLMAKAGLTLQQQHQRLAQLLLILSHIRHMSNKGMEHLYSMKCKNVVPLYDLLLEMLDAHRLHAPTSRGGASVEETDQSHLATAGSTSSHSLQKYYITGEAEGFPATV
Glucocorticoid receptor (Homo sapiens), sequence (P04150 whole entry, looked up): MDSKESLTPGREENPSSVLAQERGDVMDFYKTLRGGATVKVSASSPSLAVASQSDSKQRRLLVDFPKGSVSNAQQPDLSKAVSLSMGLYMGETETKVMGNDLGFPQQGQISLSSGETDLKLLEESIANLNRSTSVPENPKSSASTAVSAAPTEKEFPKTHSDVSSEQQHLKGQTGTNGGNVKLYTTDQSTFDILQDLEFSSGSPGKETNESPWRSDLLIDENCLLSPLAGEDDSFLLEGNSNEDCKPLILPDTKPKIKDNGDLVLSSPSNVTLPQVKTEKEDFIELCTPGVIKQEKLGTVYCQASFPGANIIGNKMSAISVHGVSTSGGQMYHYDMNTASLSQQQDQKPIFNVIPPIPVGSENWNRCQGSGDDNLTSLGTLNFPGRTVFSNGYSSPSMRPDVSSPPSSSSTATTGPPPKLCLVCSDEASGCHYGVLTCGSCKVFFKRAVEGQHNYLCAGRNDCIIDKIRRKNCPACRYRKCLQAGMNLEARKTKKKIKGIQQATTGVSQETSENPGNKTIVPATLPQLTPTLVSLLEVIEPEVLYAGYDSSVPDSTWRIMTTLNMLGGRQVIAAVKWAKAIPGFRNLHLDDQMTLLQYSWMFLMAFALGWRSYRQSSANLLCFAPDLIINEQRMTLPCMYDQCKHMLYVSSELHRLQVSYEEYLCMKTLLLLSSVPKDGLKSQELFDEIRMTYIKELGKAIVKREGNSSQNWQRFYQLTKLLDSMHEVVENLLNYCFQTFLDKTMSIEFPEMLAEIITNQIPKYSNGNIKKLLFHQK

Take `C=CC(=O)OCC[N+](C)(C)C`: the Potency entry in experiment [1], in [2], in experiment [4], in experiment [7], in experiment [14] and in [17] was “inactive” each time. Further, the max response in experiment [3] is 35.3%; in experiment [6], 1.33%; in [8], 1.52%; in [9], 1.59% (inactive); in [13] it was -0.129% (inactive); in [15], 1.86% (inactive). Moreover, the max response in experiment [16] is -5.74% (inactive); in experiment [18], -0.896% (inactive). The call in experiment [5] was inactive. Besides, the activity change % (negative = inhibition) in experiment [10] is -9.01% (inactive). Further, the activation is 2.09% (inactive) in experiment [11] and 0.372% (inactive) in [12].
Take `OCCOCCOCCOCCO`: the Potency entry in experiment [1], in [2], in [4], in experiment [7] and in [17] was “inactive” throughout. The figures for the activation in experiment [19], in [11] and in [12] were -2.94% (inactive), 0.49% (inactive) and 2.06% (inactive), respectively. Also, the max response in experiment [3] was -5.22%; in experiment [6] it was 4.51%; in experiment [8], -7.24%; in experiment [9] it was -5.67% (inactive); in experiment [13] it was -1.11% (inactive); in experiment [15], 2.46% (inactive). Further, in experiment [16], the max response was -2.22% (inactive).
As to `CCCCCCCCCCCO`, the Potency result in experiment [1], in experiment [2], in [4], in [7], in experiment [14] and in experiment [17] was “inactive” throughout. The max response in experiment [3] is -7.63%; in experiment [6], -10.8%; in experiment [13], 1.65% (inactive); in [15], 3.39% (inactive); in [16] it was 4.45% (inactive); in experiment [18], 2% (inactive). In [5], the molecule was called inactive. Moreover, the activity change % (negative = inhibition) in experiment [10] was 9.58% (inactive). The activation in experiment [11] was 1.01% (inactive); in [12] it was -0.0375% (inactive).
As for `c1ccc(OCCOc2ccccc2)cc1`, the Potency result in [1], in experiment [2], in experiment [4], in experiment [7] and in [17] was “inactive” each time. The figures for the activation in experiment [19], in [11] and in [12] were -7.01% (inactive), 2.08% (inactive) and 8.39% (inactive), respectively. Further, the max response in experiment [3] is 9.85%; in experiment [8] it was -12.8%; in experiment [9], -10.1% (inactive); in experiment [13], 0.31% (inactive); in [15], -8.94% (inactive); in experiment [16] it was -4.78% (inactive). The molecule was called inactive in experiment [5]. The activity change % (negative = inhibition) in experiment [10] is 5.59% (inactive).
With `CC(C)(C)c1cccc(C(C)(C)C)c1O`, the Potency entry in [1], in experiment [2], in experiment [4], in [7], in [14] and in experiment [17] was “inactive” throughout. Also, the activation is -7.64% (inactive) in experiment [19], -0.526% (inactive) in experiment [11] and 0.241% (inactive) in [12]. Further, the max response in experiment [3] is -24.3%; in experiment [6], -8.93%; in [8], -10.7%; in experiment [9], -0.1% (inactive); in [15], -3.7% (inactive); in experiment [16], 0.51% (inactive). The max response in [18] is 0.577% (inactive). For the same molecule, the molecule was called inactive in [5] and in [20]. In addition, the activity change % (negative = inhibition) in experiment [10] is 16.3% (inactive).
`CC(C)C(=O)OCC(C)(C)C(O)C(C)C` (stereo not drawn): the Potency result in experiment [1], in [2], in experiment [4], in [14] and in experiment [17] was “inactive” each time. In addition, the activation was -3.75% (inactive) in [19], -2.18% (inactive) in [11] and -2.96% (inactive) in experiment [12]. In addition, the max response in [3] was 1.76%; in experiment [6], 6.96%; in [8], -13.9%; in experiment [9], -10.9% (inactive); in [13] it was -0.497% (inactive); in experiment [15] it was -3.28% (inactive). The max response was -9.28% (inactive) in experiment [16] and -1.98% (inactive) in experiment [18]. Further, the result in experiment [5] and in experiment [20] was inactive. Besides, in experiment [10], the activity change % (negative = inhibition) was -5.03% (inactive).

The record behind these values is PubChem BioAssay (NCATS).
